Screening results as filed in PubChem.
CYP2C9 activ: activators of human CYP2C9; 96,000 tested, 1.4% active; P11712; activation factor at 5 µM; recombinant CYP2C9, luciferin-H conversion, luminescence; hits give high values; factor 1 = untreated enzyme, 0 = blocked;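 active = activation factor of 2 or more for CYP2C9 at a 5 µM dose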
Target sequence (P11712 whole entry, looked up): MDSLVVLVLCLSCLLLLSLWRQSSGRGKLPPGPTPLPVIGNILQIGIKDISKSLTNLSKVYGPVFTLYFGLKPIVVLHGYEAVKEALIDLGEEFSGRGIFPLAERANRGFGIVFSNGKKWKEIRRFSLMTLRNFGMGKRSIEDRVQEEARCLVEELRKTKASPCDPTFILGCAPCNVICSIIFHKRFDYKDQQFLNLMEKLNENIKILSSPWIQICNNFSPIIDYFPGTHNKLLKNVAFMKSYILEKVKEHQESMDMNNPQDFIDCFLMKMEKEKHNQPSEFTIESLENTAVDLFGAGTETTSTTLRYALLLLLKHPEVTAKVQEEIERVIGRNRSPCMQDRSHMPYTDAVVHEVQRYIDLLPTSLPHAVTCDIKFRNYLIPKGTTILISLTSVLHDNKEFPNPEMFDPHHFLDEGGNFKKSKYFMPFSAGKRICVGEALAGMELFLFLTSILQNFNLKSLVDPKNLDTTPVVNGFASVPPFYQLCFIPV
hDAT+cocaine: changed human dopamine transporter uptake under cocaine IC80; Q01959; LLC-PK1 hDAT cells, [14C]-dopamine uptake with cocaine IC80; actives deviate in either direction; 110,000 tested, 1.3% active; B-score at 10 µM; AID 449768;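 active = Z score or B-score, a plate-position-corrected score, falls beyond the plate's 99.7% confidence bounds, in either direction; inactive = both scores lie inside the 99.7% bounds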
CYP2C9 inh: blocks human cytochrome P450 2C9; CYP2C9 Supersomes, luciferin-H conversion, luminescence; inhibition, % at 5 µM; 96,000 tested, 20% active;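 active = blocking of liver enzyme CYP2C9 beyond about 50% at 5 µM, limit read from the data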
CYP2C19 inh: human CYP2C19 inhibition | P33261 | CYP2C19 Supersomes, luciferin-H EGE luminescence, 30 min | inhibition, % at 5 µM | 96,000 tested, 21% active;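 active = CYP2C19 inhibition above a set limit at 5 µM in the primary screen, cut at about 50% in these data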
D1 allo mod: D1 dopamine receptor (human) allosteric modulation; P21728; B-score at 10 µM; HEK293 D1, CRE-luciferase, dopamine EC30 potentiation; actives deviate in either direction; 58,000 tested, 5.9% active;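 active = luminescence count or its row- and column-corrected plate score outside the 99.7% band of the plate's sample wells, on either side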
CYP2C19 activ: activators of human cytochrome P450 2C19; AID 1025; recombinant CYP2C19, luciferin-H EGE luminescence; hits give high values; 0 = fully inhibited enzyme, 1 = untreated enzyme; 96,000 tested, under 10 active; activation factor at 5 µM;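 active = activation factor of at least 2 at 5 µM in the primary screen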
D1 PAM confirm: D1 receptor (human) allosteric modulation, confirmed | shares compounds with D1 allo mod | HEK293 D1 CRE-luciferase, dopamine EC30 potentiation; hits give high values | luminescence at 10 µM | 2,200 tested, 88% active | AID 642;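 active = luminescence in either of two replicates above the same-plate mean plus 3 SD of the low-dose dopamine control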
D1 ag no DA: D1 (human) signaling in absence of dopamine | shares compounds with D1 allo mod | HEK293 D1 CRE-luciferase, luminescence, no dopamine; hits give high values | luminescence at 10 µM | 1,900 tested, 0.8% active; in the data active = luminescence above about 3900
Isoprot counter: isoproterenol response counter-screen activity for D1 modulators; shares compounds with D1 allo mod; HEK293 D1 CRE-luciferase, isoproterenol EC30 counter-screen; calls only at 10 µM; 2,200 tested, 63% active;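 active = luminescence in either replicate above plate mean of wells with a partly effective reference agonist dose plus 3 SD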;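 also: isoproterenol raises cAMP through native beta-adrenoceptor Gs so signal bypasses D1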
Numbers stand for hits; - = inactive; . = not tested or not shown; + = active, no number. Shown are actives, neighbours in structure and some others; about 28% of the full set was active somewhere.

SMILES	CYP2C9 activ	hDAT+cocaine	CYP2C9 inh	CYP2C19 inh	D1 allo mod	CYP2C19 activ	D1 PAM confirm	D1 ag no DA	Isoprot counter
Cc1ccc(C2C(C#N)=C(N)Oc3n[nH]c(-c4cccs4)c32)s1 (stereo unspecified)	-	-	-	-	4.6	-	13468	-	-
N#CC1=C(N)Oc2n[nH]c(-c3cccs3)c2C1c1ccsc1 (stereo unspecified)	-	-	-	-	4.4	-	6176	-	-
CCOC(=O)Cc1nnc(NC(=O)CSc2nnc3c4ccccc4n(C(C)C)c3n2)s1	-	-	98	78	7.5	-	11008	-	+
Cc1ccc(Oc2ccccc2)c(NC=O)c1	-	-	-	-	4.9	-	12104	-	-
COc1ccc(-c2cc(C(=O)N3CCc4ccccc4C3)no2)cc1OC	-	-	-	-	4.63	-	10752	-	+
Cc1nc(-c2ccccc2O)n(S(=O)(=O)N(C)C)n1	-	-	-	-	5.53	-	8136	-	+
CCSc1nc2ccccc2n1Cc1nc(N)nc(N(C)C)n1	-	-	66	90	5.2	-	10584	.	+
CCOc1cc2[nH]c(=O)n(CCCN3CCCC3=O)c(=O)c2cc1OCC	-	-	-	-	2.7	-	6760	.	-
COC(=O)c1c(N)c(C#N)c2n1CCCCC2	-	-	-	76.0	3.82	-	7512	.	-
O=C(c1ccc(S(=O)(=O)N2CCOCC2)cc1)N1CCN(c2ccc(F)cc2)CC1	-	-	-	-	3.33	-	-	-	-
CC(C)CC(C(=O)NC(=O)NCc1ccccc1)N1C(=O)c2ccccc2C1=O (stereo unspecified)	-	-	-	-	.	-	.	.	.
CCc1c(C(=O)NC2CCCC2)csc1C	-	-	-	-	-	-	.	.	.
N#Cc1c(N)nc(SCc2ccncc2)c(C#N)c1-c1cccs1	-	-	84	58	6.5	-	8108	-	+
Nc1cc(N)nc(SCC(=O)N2CCN(C(=O)c3ccco3)CC2)n1	-	-	-	-	.	-	.	.	.
O=C(NCc1ccccn1)Nc1cccc(NC(=O)NCc2ccccn2)c1	-	-	-	-	-	-	.	.	.
Clc1cccc(NCc2nnc(SCc3ccccc3)o2)c1	-	-	83	82	3.2	-	7948	.	-
CN(C)S(=O)(=O)N(CC(=O)Nc1ccccc1F)c1ccccc1	.	-	.	.	-	.	.	.	.
COc1ccc(OC)c(CC(NC(C)=O)C(=O)NC2CCN(c3nc(C)cc(C)c3C#N)CC2)c1 (stereo unspecified)	-	.	-	-	.	-	.	.	.
CCNc1nc(NC(C)C)nc(OCC)n1	-	-	-	-	.	-	.	.	.
CCC(=O)N(Cc1cc(=O)[nH]c2ccccc12)c1cccc(C)c1	-	-	-	-	-	-	.	.	.
COC(=O)c1cc(-c2c(C)nn(-c3ccccc3)c2C)n[nH]1	-	-	-	-	-	-	.	.	.
N#CCSc1nc(N)c(C#N)c(C2CCCCC2)c1C#N	-	-	53	-	9	-	13172	.	+
Cc1cc(N2CCN(C(=O)c3ccco3)CC2)n2nc(C)nc2n1	.	.	.	.	-	.	.	.	.
COC(=O)c1c(NC(=O)C(C)C)sc2c1C(C(=O)OC)CC2 (stereo unspecified)	.	-	.	.	.	.	.	.	.
N#Cc1nc(-c2cccs2)oc1NCc1ccc2c(c1)OCO2	-	-	94	54	16	-	19192	-	+
SMILES	CYP2C9 activ	hDAT+cocaine	CYP2C9 inh	CYP2C19 inh	D1 allo mod	CYP2C19 activ	D1 PAM confirm	D1 ag no DA	Isoprot counter
CCOC(=O)c1ccccc1NC(=O)c1cn(CC)c2nc(C)ccc2c1=O	.	.	.	.	5	.	-	-	-
CCn1c(COc2ccccc2C)nnc1SCC(=O)N1CCN(c2ccccc2)CC1	-	-	-	-	.	-	.	.	.
COc1cc(C(=O)NCc2ccccn2)ccc1OCc1c(C)noc1C	-	.	-	-	.	-	.	.	.
CC(C)(C)c1nc(N2CCN(C(=O)c3ccco3)CC2)c2nnn(Cc3ccccc3)c2n1	-	-	-	-	.	-	.	.	.
COC(=O)C1CCN(C(=O)c2cc(OC)c(OC)c(OC)c2)CC1	-	-	-	-	-	-	.	.	.
N#Cc1c2c(c(NCCN3CCOCC3)n3c1nc1ccccc13)CCCC2	-	-	86	53	3.5	-	15848	-	+
CCCCOc1ccc(C(=O)NCc2ccccn2)cc1	-	-	-	-	-	-	.	.	.
Cc1nc2scc(-c3cccs3)c2c(=O)n1-n1cccc1	-	-	58	53	4.1	-	9316	-	+
COc1cccc(NC(=O)CSc2nnc(-c3cccs3)n2C)c1	-	-	-	-	-	-	.	.	.
C#CCOCCOCCOCCNc1nc(N2CCN(C(=O)[C@H]([C@@H](C)CC)n3cc([C@@H](N)CC(C)C)nn3)CC2)nc(N2CCN(C(=O)[C@H]([C@@H](C)CC)n3cc([C@@H](N)CC(C)C)nn3)CC2)n1	.	-	.	.	.	.	.	.	.
O=c1[nH]c(SCCOc2ccccc2)nc2ccccc12	-	-	-	-	5.3	-	7564	.	+
CCOC(=O)C(CC)Sc1nc2c(cnn2-c2ccccc2)c(=O)[nH]1 (stereo unspecified)	-	-	-	-	-	-	.	.	.
CN1C(=S)SC(C)(C)C1/[N+]([O-])=C/c1cccnc1 (stereo unspecified)	-	-	-	-	7.51	-	-	-	-
O=C(c1cccc(COCC(F)(F)C(F)F)c1)N1CCN(c2ccccc2)CC1	-	-	-	-	-	-	.	.	.
Cc1ccc(S(=O)(=O)NCCN2CCOCC2)cc1	-	-	-	-	.	-	.	.	.
COc1ccc(-c2nnc3sc(-c4cccs4)nn23)cc1OC	-	-	-	-	5	-	12160	.	+
FC(F)(F)c1cccc(-c2ccc(-c3csnn3)o2)c1	-	-	-	55.5	24.4	-	-	-	-
C/C(Cl)=C/Cn1c(NCCN(C)C)nc2c1c(=O)n(C)c(=O)n2C	-	-	-	-	-	-	.	.	.
N=c1c(S(=O)(=O)c2ccccc2)cc2c(=O)n3ccccc3nc2n1CC1CCCO1 (stereo unspecified)	-	-	-	-	7.59	-	10760	-	+
CC(C)(C)C1CCc2onc(C(=O)N3CCOCC3)c2C1 (stereo unspecified)	-	-	-	-	6	-	10148	-	+
Cc1noc(/C=C/c2ccco2)c1S(=O)(=O)N1CCC(C(=O)NCc2ccco2)CC1	-	-	-	-	.	-	.	.	.
Cc1cccc(-c2cc3nc4c(c(NCc5ccco5)n3n2)CCCC4)c1	-	-	-	-	.	-	.	.	.
Cc1cn(C(=O)c2ccccc2)c(=S)n1-c1ccc(Br)cc1	.	-	.	.	.	.	.	.	.
Cn1c(SCc2nc3ccccc3[nH]2)nnc1-c1cnccn1	-	-	-	-	-	-	.	.	.
COc1cccc(C(=O)OCCN2C(=O)c3ccccc3C2=O)c1OC	-	-	-	89.9	3.14	-	5788	-	+
Cc1cc(NC(=O)COc2nnc(-c3ccccc3)c3ccccc23)no1	-	-	63.3	52.3	5.49	-	6684	-	-
